Laboratory results published in PubChem BioAssay (NCI).
“And” between values parts separate entries of the source, which are not always exact repeats. Equal values may be shown once. About 83,000 compounds went through this panel and 20% of them were active in at least one assay; those are over-represented in the sample as a whole.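 Interpretation: 100, growth as untreated; towards 0, rising growth inhibition; 0, no net growth; 0 to -100, cell death. Compounds scoring below 10 were considered active.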 Values without a mark were called inactive. The source made the active and inactive calls.

Tests used:
Assay in all cases: NCI-60 one-dose screen, 48 h (100 = growth as untreated, 0 = no growth, -100 = all killed)
EKVX NSCLC = details: 10 µM
SN12C renal = details: 10 µM
UO-31 renal = details: 10 µM
TK-10 renal = test system: TK-10 renal
ACHN renal = details: 10 µM
CAKI-1 renal = details: 10 µM
A498 renal = details: 10 µM
CCRF-CEM leukemia = details: 10 µM
MOLT-4 leukemia = details: 10 µM
OVCAR-8 ovarian = details: 10 µM
OVCAR-5 ovarian = details: 10 µM
OVCAR-4 ovarian = details: 10 µM
SK-OV-3 ovarian = details: 10 µM
IGROV1 ovarian = details: 10 µM
OVCAR-3 ovarian = details: 10 µM
HS 578T breast = details: 10 µM
NCI/ADR-RES ovarian = details: 10 µM
T-47D breast = details: 10 µM
BT-549 breast = details: 10 µM
SR leukemia = details: 10 µM

## Cc1cc(NCCCN(C)C)c2ccc3c(ccc4c(NCCCN(C)C)cc(C)nc43)c2n1
EKVX NSCLC
  growth: -34.1% (active)
SN12C renal
  growth: -49.6% (active)
UO-31 renal
  growth: -54.7% (active)
TK-10 renal; 10 µM
  growth: -42.2% (active)
ACHN renal
  growth: -75.2% (active)
CAKI-1 renal
  growth: -41.7% (active)
A498 renal
  growth: -87.6% (active)
CCRF-CEM leukemia
  growth: -28.7% (active)
MOLT-4 leukemia
  growth: -24.3% (active)
OVCAR-8 ovarian
  growth: -24.6% (active)
OVCAR-5 ovarian
  growth: -15.4% (active)
OVCAR-4 ovarian
  growth: -33.7% (active)
SK-OV-3 ovarian
  growth: -39.4% (active)
IGROV1 ovarian
  growth: -73.4% (active)
OVCAR-3 ovarian
  growth: -58.3% (active)
HS 578T breast
  growth: -42.7% (active)
NCI/ADR-RES ovarian
  growth: -10.4% (active)
T-47D breast
  growth: -34.2% (active)
BT-549 breast
  growth: -91.4% (active)

## CN(C)CCC(=O)c1c[nH]c2ccccc12
EKVX NSCLC
  growth: 111%
SN12C renal
  growth: 104%
UO-31 renal
  growth: 77.3%
TK-10 renal; 10 µM
  growth: 103%
ACHN renal
  growth: 105%
CAKI-1 renal
  growth: 94.4%
A498 renal
  growth: 126%
CCRF-CEM leukemia
  growth: 96.2%
MOLT-4 leukemia
  growth: 93.6%
SR leukemia
  growth: 91.5%
OVCAR-8 ovarian
  growth: 112%
OVCAR-5 ovarian
  growth: 109%
OVCAR-4 ovarian
  growth: 111%
SK-OV-3 ovarian
  growth: 96.6%
IGROV1 ovarian
  growth: 106%
OVCAR-3 ovarian
  growth: 110%
HS 578T breast
  growth: 106%
NCI/ADR-RES ovarian
  growth: 110%
T-47D breast
  growth: 84.1%
BT-549 breast
  growth: 121%

## CSc1ccc2c(c1)C(N1CCN(C)CC1)Cc1ccccc1S2 (stereo unspecified)
EKVX NSCLC
  growth: 55.9%
SN12C renal
  growth: 35.6%
UO-31 renal
  growth: 15.5%
TK-10 renal; 10 µM
  growth: 43.1%
ACHN renal
  growth: 12%
CAKI-1 renal
  growth: 19.5%
A498 renal
  growth: 16.4%
CCRF-CEM leukemia
  growth: 31.7%
MOLT-4 leukemia
  growth: -23.3% (active)
SR leukemia
  growth: -32.8% (active)
OVCAR-8 ovarian
  growth: 67.9%
OVCAR-5 ovarian
  growth: 41.7%
OVCAR-4 ovarian
  growth: 36.1%
SK-OV-3 ovarian
  growth: 86.2%
IGROV1 ovarian
  growth: 20.8%
OVCAR-3 ovarian
  growth: 61.4%
HS 578T breast
  growth: 39.8%
NCI/ADR-RES ovarian
  growth: 49.2%
T-47D breast
  growth: 43.3%
BT-549 breast
  growth: 63.1%

## Cc1ccc2nc(N/N=C/c3ccc(C)s3)cc(C)c2c1
TK-10 renal; 100 µM
  growth: -96.6% (active) and -100% (active)

## S=c1[nH]nc(Cc2ccccc2)c(=S)[nH]1
EKVX NSCLC
  growth: 97.8%
SN12C renal
  growth: 113%
UO-31 renal
  growth: 76.3%
TK-10 renal; 10 µM
  growth: 99.7%
ACHN renal
  growth: 107%
CAKI-1 renal
  growth: 97.6%
A498 renal
  growth: 68.9%
CCRF-CEM leukemia
  growth: 104%
MOLT-4 leukemia
  growth: 106%
SR leukemia
  growth: 94.7%
OVCAR-8 ovarian
  growth: 104%
OVCAR-5 ovarian
  growth: 107%
OVCAR-4 ovarian
  growth: 98%
SK-OV-3 ovarian
  growth: 99.6%
IGROV1 ovarian
  growth: 102%
OVCAR-3 ovarian
  growth: 95.4%
HS 578T breast
  growth: 101%
NCI/ADR-RES ovarian
  growth: 100%
T-47D breast
  growth: 90.4%
BT-549 breast
  growth: 109%

## O=C(/C(=C/c1ccccc1)CBr)c1ccccc1
EKVX NSCLC
  growth: 82.1%
SN12C renal
  growth: 71.4%
UO-31 renal
  growth: 69.9%
TK-10 renal; 10 µM
  growth: 116%
ACHN renal
  growth: 70%
CAKI-1 renal
  growth: 60.1%
A498 renal
  growth: 128%
CCRF-CEM leukemia
  growth: -4.28% (active)
MOLT-4 leukemia
  growth: -3.18% (active)
SR leukemia
  growth: -0.723% (active)
OVCAR-8 ovarian
  growth: 86.1%
OVCAR-5 ovarian
  growth: 122%
OVCAR-4 ovarian
  growth: 80.3%
SK-OV-3 ovarian
  growth: 112%
IGROV1 ovarian
  growth: 90.9%
OVCAR-3 ovarian
  growth: 66.1%
HS 578T breast
  growth: 82.9%
NCI/ADR-RES ovarian
  growth: 81.4%
T-47D breast
  growth: 77.5%
BT-549 breast
  growth: 112%

## CN1CCN(c2ccc3nc(-c4ccc5nc(-c6ccc(O)cc6)[nH]c5c4)[nH]c3c2)CC1
EKVX NSCLC
  growth: 105%
SN12C renal
  growth: 88.9%
UO-31 renal
  growth: 103%
TK-10 renal; 10 µM
  growth: 111%
ACHN renal
  growth: 94.4%
CAKI-1 renal
  growth: 92.6%
CCRF-CEM leukemia
  growth: 74%
MOLT-4 leukemia
  growth: 76.4%
SR leukemia
  growth: 67%
OVCAR-5 ovarian
  growth: 61.9%
OVCAR-4 ovarian
  growth: 89.8%
SK-OV-3 ovarian
  growth: 84.4%
IGROV1 ovarian
  growth: 112%
OVCAR-3 ovarian
  growth: 66.4%
NCI/ADR-RES ovarian
  growth: 130%
T-47D breast
  growth: 39.2%
BT-549 breast
  growth: 97.9%

## CCCCCCCCCCCCCCCCCN
SN12C renal
  growth: 96.8%
UO-31 renal
  growth: 87.6%
TK-10 renal; 10 µM
  growth: 102%
ACHN renal
  growth: 97%
CAKI-1 renal
  growth: 91.1%
A498 renal
  growth: 104%
CCRF-CEM leukemia
  growth: 102%
MOLT-4 leukemia
  growth: 104%
SR leukemia
  growth: 57.8%
OVCAR-8 ovarian
  growth: 104%
OVCAR-5 ovarian
  growth: 106%
OVCAR-4 ovarian
  growth: 102%
SK-OV-3 ovarian
  growth: 96.8%
IGROV1 ovarian
  growth: 107%
OVCAR-3 ovarian
  growth: 108%
HS 578T breast
  growth: 103%
NCI/ADR-RES ovarian
  growth: 115%
T-47D breast
  growth: 101%
BT-549 breast
  growth: 106%

## COc1cc(C(C)(C)C)cc(OC)c1C(O)(c1c(OC)cc(C(C)(C)C)cc1OC)c1c(OC)cc(C(C)(C)C)cc1OC
EKVX NSCLC
  growth: -50.5% (active)
SN12C renal
  growth: -80.2% (active)
UO-31 renal
  growth: -75.7% (active)
TK-10 renal; 10 µM
  growth: -90.8% (active)
ACHN renal
  growth: -93% (active)
CAKI-1 renal
  growth: -69.1% (active)
A498 renal
  growth: -79.4% (active)
CCRF-CEM leukemia
  growth: -68% (active)
MOLT-4 leukemia
  growth: -81% (active)
SR leukemia
  growth: -77.5% (active)
OVCAR-8 ovarian
  growth: -64.3% (active)
OVCAR-5 ovarian
  growth: -100% (active)
OVCAR-4 ovarian
  growth: -99.6% (active)
SK-OV-3 ovarian
  growth: -86.7% (active)
IGROV1 ovarian
  growth: 2.83% (active)
OVCAR-3 ovarian
  growth: -94.1% (active)
HS 578T breast
  growth: -33.3% (active)
NCI/ADR-RES ovarian
  growth: -56.8% (active)
T-47D breast
  growth: -30.2% (active)
BT-549 breast
  growth: -58.9% (active)
